A number with no mark means an inactive call. Active and inactive are the calls of the source.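 Rule for the calls: active = inhibition above the hit cutoff set in the earlier primary screen (cut at about 27% in these data); inactive = the rest.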
molecular target: Protein phosphatase methylesterase 1 (Homo sapiens) (UniProt Q9Y570); test: human PME-1 methylesterase inhibition confirmation – biochemical, fluorescence polarization, FP-Rh probe, triplicate (AID 2171); details: recombinant PME-1, FP-Rh probe fluorescence polarization; at 5.9 µM; active compounds read high;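 note: 0% = enzyme with DMSO and 100% = wells lacking PME-1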
Sequence (Q9Y570 whole entry, looked up): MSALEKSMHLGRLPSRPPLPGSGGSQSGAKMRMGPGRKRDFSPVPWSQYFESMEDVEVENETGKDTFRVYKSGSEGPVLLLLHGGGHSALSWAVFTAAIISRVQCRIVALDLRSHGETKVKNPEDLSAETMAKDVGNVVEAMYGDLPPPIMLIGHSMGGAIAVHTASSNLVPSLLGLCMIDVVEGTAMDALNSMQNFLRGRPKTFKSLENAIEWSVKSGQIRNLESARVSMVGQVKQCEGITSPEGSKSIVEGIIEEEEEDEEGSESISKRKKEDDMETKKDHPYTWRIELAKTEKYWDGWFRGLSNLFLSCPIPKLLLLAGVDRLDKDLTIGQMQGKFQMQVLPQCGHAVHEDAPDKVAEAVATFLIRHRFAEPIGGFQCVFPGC

Row | SMILES | inhibition
1 | CCOC(=O)N1CC=C2C(C#N)=C(N)C(C#N)(C#N)[C@H](c3ccc(OC(C)C)c(OCC)c3)[C@H]2C1 | 41.6% (active)
2 | N[C@H](CSCc1ccccc1)C(=O)Nc1ccc([N+](=O)[O-])cc1 | -1.96%
3 | N#Cc1ccc(Nc2nc(-c3ccc(O)cc3O)cs2)cc1C(F)(F)F | 51.9% (active)
4 | COc1ccc(OCCn2cc(/C=N/NC(=O)c3ccncc3)c3ccccc32)cc1 | -21.9%
5 | CCC(=O)NC(c1cccs1)c1cc([N+](=O)[O-])c2cccnc2c1O (centres undefined) | 25.9%
6 | Cc1ccc(-c2ccccc2NC(=O)CS(=O)CC(=O)Nc2ccc(C)c(Cl)c2)o1 (centres undefined) | 0.73%
7 | Nc1c(N=Nc2ccccc2F)c(=O)[nH]n1-c1ccccc1 | 30.1% (active)
8 | C=CCOc1c(OC)cc(/C=N/Nc2cccc(C(=O)O)c2)c(Br)c1Br | 44.5% (active)
9 | Cc1cc(C(C#N)c2ccc(Cl)cc2)c(Cl)cc1NC(=O)c1cc(I)cc(I)c1O (centres undefined) | 47.6% (active)

Source: PubChem BioAssay
